Assay [1] deals with Mast/stem cell growth factor receptor Kit (Homo sapiens) (UniProt P10721). Particulars: at 1 µM.
The subject of assay [2] is Mast/stem cell growth factor receptor Kit (Homo sapiens), P10721 [D816V]. The following applies: at 0.1 µM.
For assay [3] the test system is unchanged. Particulars: at 1 µM.
Assay [4] relates to Mast/stem cell growth factor receptor Kit (Homo sapiens), P10721 [T670I]. Particulars: at 0.1 µM.
Assay [5] has the same test system. The following applies: at 1 µM.
The subject of assay [6] is Mast/stem cell growth factor receptor Kit (Homo sapiens), P10721 [V560G]. Particulars: at 0.1 µM.
For assay [7] the test system is unchanged. Particulars: at 1 µM.
Assay [8] deals with Tyrosine-protein kinase Lck (Homo sapiens) (UniProt P06239). Particulars: at 0.1 µM.
Assay [9] has the same target. The following applies: at 1 µM.
Assay [10] addresses Leukocyte tyrosine kinase receptor (Homo sapiens) (UniProt P29376). Particulars: at 0.1 µM.
The target is the same in assay [11]. The following applies: at 1 µM.
Assay [12] deals with Tyrosine-protein kinase Lyn (Homo sapiens) (UniProt P07948). The following applies: at 0.1 µM.
Assay [13] has the same target. Particulars: at 1 µM.
Assay [14] shares this target. Particulars: at 0.1 µM. The source holds these as a separate data set.
For assay [15] the target is unchanged. Particulars: at 1 µM. This is another data set of the same source.
Assay [16] concerns the target T1, Tyrosine-protein kinase Mer (Homo sapiens) (UniProt Q12866).
T1 sequence (whole entry): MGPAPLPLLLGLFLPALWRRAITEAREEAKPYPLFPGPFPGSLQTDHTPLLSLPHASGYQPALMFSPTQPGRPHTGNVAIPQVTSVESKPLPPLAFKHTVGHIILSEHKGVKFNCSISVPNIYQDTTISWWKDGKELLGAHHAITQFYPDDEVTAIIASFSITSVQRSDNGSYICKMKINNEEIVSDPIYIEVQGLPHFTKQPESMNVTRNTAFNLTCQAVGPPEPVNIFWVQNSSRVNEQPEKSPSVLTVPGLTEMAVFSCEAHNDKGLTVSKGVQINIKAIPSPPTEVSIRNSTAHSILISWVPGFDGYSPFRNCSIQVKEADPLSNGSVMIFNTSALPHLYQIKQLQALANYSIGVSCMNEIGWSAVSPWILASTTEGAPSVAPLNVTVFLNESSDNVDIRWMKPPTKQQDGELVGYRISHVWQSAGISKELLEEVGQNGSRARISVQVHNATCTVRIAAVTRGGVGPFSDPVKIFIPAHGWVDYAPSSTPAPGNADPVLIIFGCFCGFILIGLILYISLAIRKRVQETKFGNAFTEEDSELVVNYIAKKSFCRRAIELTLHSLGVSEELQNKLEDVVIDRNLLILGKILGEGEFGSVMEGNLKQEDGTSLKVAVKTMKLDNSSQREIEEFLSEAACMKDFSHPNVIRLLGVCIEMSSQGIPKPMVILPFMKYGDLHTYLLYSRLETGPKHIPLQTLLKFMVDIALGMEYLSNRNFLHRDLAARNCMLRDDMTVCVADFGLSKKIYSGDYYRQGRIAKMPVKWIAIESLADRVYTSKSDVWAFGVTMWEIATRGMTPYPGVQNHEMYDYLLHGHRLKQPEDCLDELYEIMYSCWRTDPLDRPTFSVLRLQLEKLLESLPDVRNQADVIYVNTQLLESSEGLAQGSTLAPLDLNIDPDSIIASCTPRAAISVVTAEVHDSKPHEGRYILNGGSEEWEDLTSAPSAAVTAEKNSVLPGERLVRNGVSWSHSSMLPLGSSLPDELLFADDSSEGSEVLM
The following applies: at 0.1 µM.

Assay [17] concerns the target T1, Tyrosine-protein kinase Mer (Homo sapiens). Particulars: at 1 µM.
For assay [18], the target named is Hepatocyte growth factor receptor (Homo sapiens) (UniProt P08581). Particulars: at 0.1 µM.
Assay [19] shares this target. The following applies: at 1 µM.
Assay [20] concerns the target T2, Muscle, skeletal receptor tyrosine-protein kinase (Homo sapiens) (UniProt O15146).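 Also: values are mean inhibition of MuSK from the GSK PKIS kinase screening panel.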
T2 sequence (whole entry): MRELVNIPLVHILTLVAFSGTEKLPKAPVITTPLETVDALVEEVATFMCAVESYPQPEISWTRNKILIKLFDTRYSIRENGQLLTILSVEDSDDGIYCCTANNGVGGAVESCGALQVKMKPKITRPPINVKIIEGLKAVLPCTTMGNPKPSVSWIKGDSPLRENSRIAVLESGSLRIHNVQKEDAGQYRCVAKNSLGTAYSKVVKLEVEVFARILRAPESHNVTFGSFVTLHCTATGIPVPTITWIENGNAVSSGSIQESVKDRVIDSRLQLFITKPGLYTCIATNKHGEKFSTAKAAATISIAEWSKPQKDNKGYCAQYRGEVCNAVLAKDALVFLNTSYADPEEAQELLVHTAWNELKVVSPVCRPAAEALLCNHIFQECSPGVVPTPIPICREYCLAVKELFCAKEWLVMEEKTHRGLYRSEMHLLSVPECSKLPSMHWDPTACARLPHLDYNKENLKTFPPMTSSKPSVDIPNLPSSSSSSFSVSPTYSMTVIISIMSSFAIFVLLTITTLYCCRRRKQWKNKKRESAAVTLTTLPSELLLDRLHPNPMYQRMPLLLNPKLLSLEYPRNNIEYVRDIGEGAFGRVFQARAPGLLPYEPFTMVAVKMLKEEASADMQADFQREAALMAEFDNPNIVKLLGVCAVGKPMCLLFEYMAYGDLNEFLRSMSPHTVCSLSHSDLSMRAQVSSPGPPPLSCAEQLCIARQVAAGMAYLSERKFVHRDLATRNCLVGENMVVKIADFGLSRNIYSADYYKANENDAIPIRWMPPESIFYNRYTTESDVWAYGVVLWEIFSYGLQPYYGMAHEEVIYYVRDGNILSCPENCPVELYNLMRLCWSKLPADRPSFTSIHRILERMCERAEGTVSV
Particulars: at 0.1 µM.

Sequence of Mast/stem cell growth factor receptor Kit (Homo sapiens), P10721 [T670I] (P10721 whole entry T670I): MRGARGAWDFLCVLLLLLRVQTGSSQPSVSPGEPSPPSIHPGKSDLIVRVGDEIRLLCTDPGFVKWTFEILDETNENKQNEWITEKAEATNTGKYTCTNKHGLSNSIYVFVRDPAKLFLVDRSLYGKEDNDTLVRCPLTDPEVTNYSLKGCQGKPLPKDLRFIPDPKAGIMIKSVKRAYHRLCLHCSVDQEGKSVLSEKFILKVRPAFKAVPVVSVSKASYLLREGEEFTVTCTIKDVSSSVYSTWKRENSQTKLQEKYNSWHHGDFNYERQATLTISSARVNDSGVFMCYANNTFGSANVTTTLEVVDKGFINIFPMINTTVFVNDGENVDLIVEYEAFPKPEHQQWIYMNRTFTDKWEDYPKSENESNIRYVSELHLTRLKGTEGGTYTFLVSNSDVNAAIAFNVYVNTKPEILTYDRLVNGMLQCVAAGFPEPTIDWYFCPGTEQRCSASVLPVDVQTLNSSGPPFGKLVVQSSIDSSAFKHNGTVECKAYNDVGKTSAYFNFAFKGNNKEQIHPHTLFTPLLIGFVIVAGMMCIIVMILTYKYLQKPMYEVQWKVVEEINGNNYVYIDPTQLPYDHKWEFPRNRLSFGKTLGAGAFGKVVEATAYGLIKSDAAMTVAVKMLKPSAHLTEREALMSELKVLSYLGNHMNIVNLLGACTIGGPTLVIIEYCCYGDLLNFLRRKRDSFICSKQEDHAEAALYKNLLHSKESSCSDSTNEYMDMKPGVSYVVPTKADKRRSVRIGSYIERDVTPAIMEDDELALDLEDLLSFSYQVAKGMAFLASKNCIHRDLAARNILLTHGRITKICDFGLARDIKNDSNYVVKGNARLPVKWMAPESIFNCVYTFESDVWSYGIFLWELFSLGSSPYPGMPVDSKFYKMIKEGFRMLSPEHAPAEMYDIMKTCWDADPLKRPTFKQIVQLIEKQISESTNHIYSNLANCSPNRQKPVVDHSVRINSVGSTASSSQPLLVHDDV
Sequence of Mast/stem cell growth factor receptor Kit (Homo sapiens) (P10721 whole entry): as the sequence (P10721 whole entry T670I) above, with I670T counted along it
Sequence of Leukocyte tyrosine kinase receptor (Homo sapiens) (P29376 whole entry): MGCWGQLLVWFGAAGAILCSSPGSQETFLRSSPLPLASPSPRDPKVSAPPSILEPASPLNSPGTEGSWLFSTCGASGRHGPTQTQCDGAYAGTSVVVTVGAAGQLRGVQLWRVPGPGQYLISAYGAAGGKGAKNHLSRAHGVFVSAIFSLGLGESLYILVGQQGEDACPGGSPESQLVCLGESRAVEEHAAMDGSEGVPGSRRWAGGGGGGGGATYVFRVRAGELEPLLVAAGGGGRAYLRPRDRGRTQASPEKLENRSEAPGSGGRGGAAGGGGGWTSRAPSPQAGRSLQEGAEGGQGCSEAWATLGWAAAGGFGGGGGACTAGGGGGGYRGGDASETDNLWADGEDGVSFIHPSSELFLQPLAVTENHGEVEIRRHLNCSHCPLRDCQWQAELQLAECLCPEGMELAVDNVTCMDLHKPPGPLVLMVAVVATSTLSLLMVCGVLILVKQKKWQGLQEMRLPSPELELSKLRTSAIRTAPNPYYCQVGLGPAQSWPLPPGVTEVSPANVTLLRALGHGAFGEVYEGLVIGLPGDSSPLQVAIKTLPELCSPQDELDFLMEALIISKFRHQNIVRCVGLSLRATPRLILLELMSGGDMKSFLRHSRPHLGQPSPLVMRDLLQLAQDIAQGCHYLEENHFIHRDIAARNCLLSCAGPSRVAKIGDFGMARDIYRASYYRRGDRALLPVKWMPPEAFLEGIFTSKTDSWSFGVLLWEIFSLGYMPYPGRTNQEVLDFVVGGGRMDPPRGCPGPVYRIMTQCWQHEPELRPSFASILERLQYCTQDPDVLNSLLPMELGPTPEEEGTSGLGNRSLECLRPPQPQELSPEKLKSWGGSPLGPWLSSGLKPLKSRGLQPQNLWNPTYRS
Sequence of Tyrosine-protein kinase Lyn (Homo sapiens) (P07948 2-512 limits assumed): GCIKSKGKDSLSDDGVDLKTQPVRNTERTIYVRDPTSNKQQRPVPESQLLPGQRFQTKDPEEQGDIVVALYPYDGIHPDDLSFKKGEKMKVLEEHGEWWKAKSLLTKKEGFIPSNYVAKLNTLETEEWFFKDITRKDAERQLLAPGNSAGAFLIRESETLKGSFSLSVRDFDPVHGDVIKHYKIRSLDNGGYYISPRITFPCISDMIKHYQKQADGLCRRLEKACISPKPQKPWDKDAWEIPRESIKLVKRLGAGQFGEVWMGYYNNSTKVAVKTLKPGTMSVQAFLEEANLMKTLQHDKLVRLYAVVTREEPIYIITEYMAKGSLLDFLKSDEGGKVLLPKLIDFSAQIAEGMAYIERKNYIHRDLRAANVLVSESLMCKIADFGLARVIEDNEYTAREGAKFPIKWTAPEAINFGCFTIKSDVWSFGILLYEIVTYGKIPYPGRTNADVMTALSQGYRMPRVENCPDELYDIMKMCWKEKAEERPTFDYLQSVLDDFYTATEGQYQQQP
Sequence of Tyrosine-protein kinase Lck (Homo sapiens) (P06239 2-509 limits assumed): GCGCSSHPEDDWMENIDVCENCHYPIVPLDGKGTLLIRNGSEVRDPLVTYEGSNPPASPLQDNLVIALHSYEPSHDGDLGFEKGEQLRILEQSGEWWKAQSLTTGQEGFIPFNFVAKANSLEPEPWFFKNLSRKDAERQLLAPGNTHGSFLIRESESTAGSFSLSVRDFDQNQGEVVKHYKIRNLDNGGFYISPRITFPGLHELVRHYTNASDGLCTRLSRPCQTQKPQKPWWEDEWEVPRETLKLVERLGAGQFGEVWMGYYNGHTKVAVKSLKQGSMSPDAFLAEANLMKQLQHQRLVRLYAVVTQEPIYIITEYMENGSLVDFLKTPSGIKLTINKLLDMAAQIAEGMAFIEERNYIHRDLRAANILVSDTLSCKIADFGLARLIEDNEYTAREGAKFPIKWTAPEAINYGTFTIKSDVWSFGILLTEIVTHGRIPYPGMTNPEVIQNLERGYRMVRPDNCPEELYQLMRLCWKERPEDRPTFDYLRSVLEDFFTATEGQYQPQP
Sequence of Mast/stem cell growth factor receptor Kit (Homo sapiens), P10721 [D816V] (P10721 whole entry D816V): as the sequence (P10721 whole entry T670I) above, with I670T, D816V counted along it
Sequence of Mast/stem cell growth factor receptor Kit (Homo sapiens), P10721 [V560G] (P10721 whole entry V560G): as the sequence (P10721 whole entry T670I) above, with V560G, I670T counted along it
Sequence of Hepatocyte growth factor receptor (Homo sapiens) (P08581 whole entry): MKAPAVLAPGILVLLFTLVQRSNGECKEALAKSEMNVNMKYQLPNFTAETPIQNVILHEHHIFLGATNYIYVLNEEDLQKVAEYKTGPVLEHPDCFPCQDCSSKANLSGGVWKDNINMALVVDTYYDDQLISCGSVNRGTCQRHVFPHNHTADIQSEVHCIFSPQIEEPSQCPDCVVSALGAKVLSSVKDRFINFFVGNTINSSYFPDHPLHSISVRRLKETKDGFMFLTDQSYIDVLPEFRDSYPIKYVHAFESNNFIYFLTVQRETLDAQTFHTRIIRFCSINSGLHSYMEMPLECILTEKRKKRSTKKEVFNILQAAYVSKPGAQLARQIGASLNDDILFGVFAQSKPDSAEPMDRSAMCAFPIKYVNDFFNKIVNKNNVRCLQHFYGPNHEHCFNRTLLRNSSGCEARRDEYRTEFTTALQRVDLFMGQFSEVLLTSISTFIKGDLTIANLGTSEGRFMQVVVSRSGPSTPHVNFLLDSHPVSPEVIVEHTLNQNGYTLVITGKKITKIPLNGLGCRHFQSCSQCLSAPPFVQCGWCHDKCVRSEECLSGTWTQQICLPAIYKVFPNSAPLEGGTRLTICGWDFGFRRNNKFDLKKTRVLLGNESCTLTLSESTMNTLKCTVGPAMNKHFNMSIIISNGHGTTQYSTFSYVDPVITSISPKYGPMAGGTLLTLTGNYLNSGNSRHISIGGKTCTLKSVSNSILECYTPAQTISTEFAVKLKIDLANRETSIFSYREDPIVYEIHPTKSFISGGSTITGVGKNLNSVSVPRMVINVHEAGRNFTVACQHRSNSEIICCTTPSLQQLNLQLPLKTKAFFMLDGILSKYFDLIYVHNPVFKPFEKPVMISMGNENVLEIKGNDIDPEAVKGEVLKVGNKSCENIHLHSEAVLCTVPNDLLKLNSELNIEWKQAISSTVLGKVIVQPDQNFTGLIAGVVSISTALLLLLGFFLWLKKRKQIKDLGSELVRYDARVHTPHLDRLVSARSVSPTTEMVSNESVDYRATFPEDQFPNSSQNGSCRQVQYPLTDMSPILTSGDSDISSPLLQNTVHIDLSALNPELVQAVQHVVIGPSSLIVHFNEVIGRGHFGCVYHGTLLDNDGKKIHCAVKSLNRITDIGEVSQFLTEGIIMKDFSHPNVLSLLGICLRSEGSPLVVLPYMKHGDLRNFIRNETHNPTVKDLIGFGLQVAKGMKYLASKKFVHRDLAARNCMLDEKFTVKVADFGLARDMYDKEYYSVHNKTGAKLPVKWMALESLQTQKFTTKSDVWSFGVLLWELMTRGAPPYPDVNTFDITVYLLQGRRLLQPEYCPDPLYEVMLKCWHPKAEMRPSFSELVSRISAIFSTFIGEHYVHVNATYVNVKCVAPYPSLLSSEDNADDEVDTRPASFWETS

For the compound `CN(C)c1ccc2c(c1)/C(=C/Nc1ccc(S(N)(=O)=O)cc1)C(=O)N2`, the inhibition (usually the change of the read-out against control, counted positive when it falls) in assay [1] is 28.4%; in [2] it was 1.55%; in assay [3] it was 3.22%; in assay [4] it was 3.39%; in [5], 10%; in assay [6], -1.48%. The inhibition in assay [7] is -1.72%; in assay [8], 2.35%; in assay [9], 12.7%; in assay [10] it was 0.81%; in [11], 2.8%; in assay [12] it was 3.6%. Moreover, the inhibition in [13] was 22.4%; in assay [14], 2.71%; in assay [15], 17.4%; in assay [16], 1.88%; in assay [17], 10.8%; in assay [18], -0.65%. Moreover, the inhibition in [19] was determined as 4.48%; in assay [20] it was 8.66%.
Take `O=C1NC(=O)C(c2cccc(Cl)c2)=C1Nc1ccc(Cl)c(C(=O)O)c1`: the inhibition in assay [1] was 5.28%; in assay [2], 1.8%; in [3], 5.8%; in assay [4] it was 2.83%; in assay [5], 4.22%; in assay [6], 1%. The inhibition in [7] was determined as 6.94%; in [8] it was 1.82%; in assay [9], 0.84%; in assay [10] it was 2.51%; in assay [11], 2.96%; in [12] it was 3.89%. The inhibition in assay [13] was 4.02%; in assay [14], 2.44%; in [15], 3.42%; in assay [16], 1.12%; in [17], -0.64%; in [18] it was 1.38%. In addition, the inhibition in assay [19] was found to be 3.65%; in assay [20], 2.04%.
`O=C(Nc1ccc(Oc2ccc3[nH]c(NC(=O)c4ccccc4)nc3c2)cc1)Nc1cc(C(F)(F)F)ccc1F`: the inhibition in assay [1] was found to be 85.1%; in [2], 1.52%; in assay [3] it was 4.26%; in [4] it was 5.51%; in assay [5], 52.1%; in [6], 10.4%. In addition, the inhibition was 67% in [7]; 2.25% in [8]; 14.4% in assay [9]; 1.84% in assay [10]; 3.76% in [11]; 5.73% in assay [12]. The inhibition in assay [13] is 27.5%; in [14], 3.48%; in [15] it was 23.4%; in assay [16], 1.3%; in [17] it was 3.74%; in assay [18], 4.39%. Also, the inhibition in assay [19] worked out at 19.2%; in assay [20] it was 13.9%.
Consider `Cc1nnc(-c2ccc(C)c(-c3ccc(C(=O)NCc4ccc(Cl)cc4)cc3)c2)o1`, for which the inhibition was 3.81% in assay [1]; 4.88% in assay [2]; 1.51% in assay [3]; 2.49% in [4]; 7.38% in assay [5]; -1.65% in [6]. The inhibition is -1.05% in [7]; -2.94% in assay [8]; -1.25% in [9]; 1.83% in assay [10]; 4.02% in assay [11]; 3.85% in assay [12]. Also, the inhibition in assay [13] stood at 8.64%; in [14], 2.14%; in assay [15] it was 4.87%; in assay [16] it was 2.04%; in assay [17] it was 1.93%; in [18], 4.09%. Further, the inhibition was 6.08% in [19] and 2.38% in [20].
For the compound `NS(=O)(=O)c1ccc(N/N=C2\C(=O)Nc3ccc(C(=O)NCCCn4ccnc4)cc32)cc1`, the inhibition in [1] is 9.5%; in assay [2], 6.28%; in [3], 9.36%; in assay [4], 3.5%; in [5] it was 5.57%; in [6], -1.18%. For the same compound, the inhibition in assay [7] turned out to be 1.2%; in assay [8], 1.53%; in [9] it was 7.02%; in assay [10], 5.17%; in [11], 7.11%; in [12], 6.54%. Moreover, the inhibition in [13] is 16.1%; in [14], 4.32%; in [15], 12.4%; in [16], 1.34%; in [17] it was 6.35%; in [18] it was 2.76%. In addition, the inhibition in assay [19] came to 12%; in [20] it was 4.66%.

Values taken from ChEMBL document CHEMBL1961873, “Compounds: GSK PKIS; Assays: Nanosyn kinase panel” (2012).
